In PubChem BioAssay AID504523 (Broad Institute, 2011):
“And” between values parts separate entries of the source, which are not always exact repeats. Equal entries are not always repeated. Hit rate of the full screen: of about 340,000 compounds, about 490 (0.14%) were called active. Rule as the data show it: active = inhibition above about 12%; inconclusive = no clear call, values can overlap the other calls; inactive = below about 7.3%. What follows is part of a selection rich in actives, with near analogues and random picks from the rest. Where a structure was tested more than once in an assay, its records may differ in their call.

These compounds were tested against Kelch-like ECH-associated protein 1 (Homo sapiens) (UniProt Q14145) (assay: disruptors of Keap1 binding to Nrf2 – biochemical, fluorescence polarization, single point, primary screen (AID 504523;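 also: human Keap1 Kelch domain with fluorescein labeled Nrf2 9mer peptide probe; 0% = neutral control wells and 100% = peptide positive control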)). Conditions: Keap1 Kelch-Nrf2 peptide fluorescence polarization, 1536-well; at 9.4 µM; stronger effect = higher value.
Sequence of Kelch-like ECH-associated protein 1 (Homo sapiens) (Q14145 whole entry, looked up, the tested form may be a part): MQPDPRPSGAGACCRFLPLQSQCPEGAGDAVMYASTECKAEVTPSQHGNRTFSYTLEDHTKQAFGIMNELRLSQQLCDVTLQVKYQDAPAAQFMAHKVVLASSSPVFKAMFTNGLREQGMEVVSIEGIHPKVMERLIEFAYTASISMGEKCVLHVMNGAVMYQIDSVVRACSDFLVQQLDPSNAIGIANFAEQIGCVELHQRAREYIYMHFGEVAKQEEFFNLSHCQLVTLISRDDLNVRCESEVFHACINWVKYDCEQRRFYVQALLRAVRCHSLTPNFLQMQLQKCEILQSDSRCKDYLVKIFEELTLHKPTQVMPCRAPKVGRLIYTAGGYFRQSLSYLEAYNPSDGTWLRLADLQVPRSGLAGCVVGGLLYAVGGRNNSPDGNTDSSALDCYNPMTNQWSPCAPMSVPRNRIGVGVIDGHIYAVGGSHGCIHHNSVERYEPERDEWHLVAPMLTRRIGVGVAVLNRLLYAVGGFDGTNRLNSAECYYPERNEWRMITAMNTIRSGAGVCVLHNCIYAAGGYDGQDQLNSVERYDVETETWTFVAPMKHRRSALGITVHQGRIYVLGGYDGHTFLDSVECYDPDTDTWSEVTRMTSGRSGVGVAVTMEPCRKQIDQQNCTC

Structure (SMILES) | inhibition
CN/C(=C\[N+](=O)[O-])NCCSCc1csc(CN(C)C)n1 | -2.6% (inactive)
COc1ccc(C2NC(=O)C(=O)/C2=C(\O)c2ccc(Cl)cc2)cc1OC (stereo not given) | -0.168% (inactive)
Cc1ccc(S(=O)(=O)CCC(=O)OCC(=O)N(C)Cc2ccccc2)cc1 | -7.11% (inactive)
CC(=O)Nc1ccc(S(=O)(=O)NNC(=O)CCc2ccccc2)cc1 | -9.19% (inactive)
COc1ccc(CCn2c(NN=C3CCCC3)nc3c2c(=O)[nH]c(=O)n3C)cc1 | 1.25% (inactive)
CC(=O)Oc1ccc(C(C)=O)c2c1OCCO2 | -3% (inactive)
CSCCC(NC(=O)COc1ccccc1)C(=O)N1CCN(c2cccc(C(F)(F)F)c2)CC1 (stereo not given) | 1.75% (inactive)
N#Cc1cccc(CSc2ncnc(N)n2)c1 | -4.01% (inactive)
CCN(CC)Cc1c(C(=O)N/N=C/c2cccc(OCc3ccc(F)cc3)c2)nnn1-c1nonc1N | 2.94% (inactive)
COc1ccc(NC(=O)CN(C)C(=O)c2n[nH]c3ccccc23)cc1 | 0.904% (inactive)
COc1cccc(NC(=O)CN(C)C(C)C(=O)Nc2ccc(C#N)cc2)c1 (stereo not given) | 4.55% (inactive)
Cc1c(C(=O)NC(=S)NCc2cccnc2)oc2ccccc12 | -0.251% (inactive)
Cc1ccc(S(=O)(=O)N2[C@@H](c3cccc4ccccc34)C(C(=O)O)=C[C@H]2C(C)(C)C)cc1 | 6.06% (inactive)
C=CCOC(=O)N1CCC2CC1c1cc(-c3ccc(OC)cc3)ccc12 (stereo not given) | -0.448% (inactive)
O=c1cnnc(Nc2ccccc2F)[nH]1 | -0.638% (inactive)
COc1ccc(S(=O)(=O)n2nc(C)c(S(=O)(=O)N3CCOCC3)c2C)cc1 | -1.09% (inactive)
CN(CCOc1ccc(CC2SC(=O)NC2=O)cc1)c1ccccn1 (stereo not given) | 44.6% (active) and -1.69% (inactive)
CCCN(CCC)C(=O)C1c2ccccc2Oc2ccccc21 | 56.3% (active)
COc1ccc(S(=O)(=O)Nc2ccccc2C(=O)N2CCCC2)cc1C | -0.35% (inactive)
CN1C(=O)c2cccc3c(N)ccc(c23)C1=O | 16.4% (active)

Structure (SMILES) | inhibition
COc1ccc(NS(=O)(=O)c2cc(NC(=O)CC(=O)c3ccc([N+](=O)[O-])cc3)ccc2C)cc1 | -4.68% (inactive)
CC(C(=O)O)N1C(=O)c2cccc3cccc1c23 (stereo not given) | -0.759% (inactive)
COc1ccc(OC)c2[nH]c(=O)c(CCNC(=O)C(=O)c3c[nH]c4ccccc34)cc12 | -5.41% (inactive)
CCOc1cc(CNCc2ccccn2)ccc1OCC(=O)NC(C)(C)C | -3.19% (inactive)
O=S(=O)(c1ccc(Br)cc1)c1nc(-c2ccccc2)oc1N1CCOCC1 | -9.08% (inactive)
COc1ccc(C(C(=O)NC(C)(C)C)N(Cc2ccc(F)cc2)C(=O)CCC(=O)Nc2cc(C)on2)cc1 (stereo not given) | 6.66% (inactive)
CC(OC(=O)c1ccccc1OCc1ccc(Cl)cc1)C(N)=O (stereo not given) | -6.61% (inactive)
COC(=O)C1=C(C)NC2=C(C(=O)c3ccccc32)C1c1ccc(-c2ccc(C(=O)O)cc2)o1 (stereo not given) | -21.3% (inactive)
O=C(CCNc1n[nH]c(=O)[nH]c1=O)N/N=C\c1ccc(Br)cc1 | -2.4% (inactive)
COc1ccc(CNCCCO)cc1OC | -3.09% (inactive)
CCCN(CC(=O)Nc1ccccc1OC)C(=O)CCC(=O)c1ccc(F)cc1 | -3.76% (inactive)
CCCc1nc(-c2cc3cc(C)ccc3[nH]c2=O)no1 | 0.406% (inactive)
COc1ccc(OC)c(S(=O)(=O)Nc2ccccc2F)c1 | -3.36% (inactive)
COc1ccc(CCNC(=O)COC(=O)Cc2cccc(F)c2)cc1 | -1.56% (inactive)
Oc1cccc(CCc2ccccn2)c1 | 1.31% (inactive)
CCN1CC=C2C(C#N)=C(N)C(C#N)(C#N)[C@H](c3ccoc3)[C@H]2C1 | 26.5% (active)
Cc1cc(C)nc(N2C(=O)CC(Cc3ccccc3)C2=O)n1 (stereo not given) | 2.94% (inactive)
COC(C[C@H](O)CC(=O)COCc1ccccc1)OC | -0.107% (inactive)
COC(=O)Cc1c(-c2[nH]c3ccccc3c2CC(=O)OC)[nH]c2ccccc12 | -0.936% (inactive)
CCOC(=O)CC(NC(=O)C1c2ccccc2Oc2ccccc21)c1ccc(C)cc1 (stereo not given) | -0.485% (inactive)
